# MITF inh – blocks human microphthalmia-associated transcription factor. O75030. AlphaScreen MITF homodimerization, bead proximity signal. inhibition, % at 2.6 µM. 650,000 tested, 0.91% active; in the data active = inhibition above about 50%;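 note: 0% = vehicle wells with protein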
# FBW7 activator – activators of human E3 ligase FBW7. normalized activity (activation), % at 26.1 µM. Q969H0. 650,000 tested, 0.13% active. AlphaScreen FBW7–phospho-cyclin E peptide binding, activator screen; in the data active = normalized activity above about 1.9%;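 note: purified mutant Fbw7 with reduced substrate affinity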
# TEAD-YAP inh – TEAD-YAP interaction inhibition; HEK-TIYL cells, TEAD-Gal4/YAP UAS-luciferase luminescence; AID 1259422; 640,000 tested, 1.4% active; inhibition, % at 9.12 µM; in the data active = inhibition above about 32%;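 note: 0% = median of test compound wells and 100% = reference inhibitor wells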
# GPR151 ag – activates the human receptor GPR151 | Q8TDV0 | PathHunter beta-arrestin GPR151 cells, luminescence | activation, % at 11.2 µM | 650,000 tested, 1% active; in the data active = activation above about 4.9%;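 note: 0% = median of compound wells and 100% = cells with positive control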
# Target sequence (Q8TDV0 whole entry, looked up): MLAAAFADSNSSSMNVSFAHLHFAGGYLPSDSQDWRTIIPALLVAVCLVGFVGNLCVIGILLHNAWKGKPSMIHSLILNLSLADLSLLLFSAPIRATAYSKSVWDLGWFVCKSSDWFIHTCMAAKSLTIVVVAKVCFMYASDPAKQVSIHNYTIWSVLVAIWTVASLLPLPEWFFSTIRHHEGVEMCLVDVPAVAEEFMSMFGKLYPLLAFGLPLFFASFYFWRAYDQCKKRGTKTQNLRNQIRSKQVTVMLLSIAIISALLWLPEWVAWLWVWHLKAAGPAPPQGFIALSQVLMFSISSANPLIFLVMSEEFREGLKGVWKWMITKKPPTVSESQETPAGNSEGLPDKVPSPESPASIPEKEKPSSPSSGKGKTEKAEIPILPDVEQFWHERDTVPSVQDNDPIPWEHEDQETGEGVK
# GPR151 conf act – human GPR151 activation, confirmation screen. shares compounds with GPR151 ag. GPR151 PathHunter beta-arrestin cells, luminescence, 90 min; % of EA-reagent control over plate median. activation, % at 11.2 µM. 6,700 tested, under 10 active. AID 1508609;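 active = mean percent activation across replicates above the confirmation screen cutoff of 4.91%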
# GPR119 counter – counter-screen for GPR151 activators: effect on human GPR119. shares compounds with GPR151 ag. GPR119 PathHunter beta-arrestin cells, luminescence, 90 min; 0 = compound-well median, 100 = enzyme-acceptor control. activation, % at 11.2 µM. 6,700 tested, 0.3% active. AID 1508611;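 active = mean percent activation in the counterscreen above 29.09%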;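 note: counterscreen on off-target GPR119 to flag nonselective hits from the GPR151 activator screen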
# Starred values were filed as active, the others as inactive; / = no result shown. A selection: hits, their analogues and other compounds. The true share with any hit is near 3.5%.
SMILES,MITF inh,FBW7 activator,TEAD-YAP inh,GPR151 ag,GPR151 conf act,GPR119 counter
Cc1nc(SCC(=O)NNC(=O)c2cccs2)n[nH]1,10.3,0.5,-0.5,5.8*,-0.3,1.2
CCN(CC)C(=O)COc1cc2oc(=O)c(CC(=O)OC)c(C)c2cc1Cl,4.2,-0.1,-4.4,7.1*,0.1,-1.7
C=CCc1ccc(O)c(-c2cc(CC=C)ccc2O)c1,13.8,0.5,0.1,0.4,/,/
CCN(CC(=O)Nc1ccc(NC(C)=O)cc1)S(=O)(=O)/C=C/c1ccccc1,5.2,0.0,-3.1,7.4*,0.2,4.2
O=C(Nc1c2c(nn1-c1ccc(Cl)cc1)CSC2)c1ccc(Cl)cc1,8.4,0.1,-15.0,7.7*,-1.2,-12.8
O=C(Oc1ccc2c(-c3cc4ccccc4oc3=O)cc(=O)oc2c1)C1CC1,-2.1,0.0,7.8,9.2*,-0.5,1.4
COc1cccc(-n2c(=S)sc3c2nc(SCC(=O)O)n2c4ccccc4nc32)c1,35.1,0.1,2.0,0.5,/,/
CCN(C(=O)CSc1nnc(-c2ccco2)o1)C1CCS(=O)(=O)C1 (configuration not stated),-2.7,0.1,-10.5,11.9*,0.6,4.0
Cc1ccc(-c2noc(C3CCN(S(=O)(=O)c4ccccc4)CC3)n2)cc1,-26.0,0.1,-0.2,-0.2,/,/
Brc1cccc(CNCc2cccnc2)c1,16.2,-0.1,4.3,0.8,/,/
CS(=O)(=O)NCC1CCC(C(=O)NC2CCN(Cc3ccccc3)CC2)CC1 (configuration not stated),7.6,0.4,3.3,5.6*,0.7,10.8
COc1cccc(NC(=O)c2ccc(NC(C)=O)cc2)c1,11.1,0.5,-23.1,1.4,/,/
c1ccc(-c2nc(NC3CC3)cc(-c3ccncc3)n2)nc1,16.2,-0.8,31.8,-0.2,/,/
COCCn1c(SCC(=O)N2CCCC2=O)nnc1-c1ccncc1,8.7,-0.1,11.8,5.3*,-1.2,0.5
CC(=O)NC(=O)NC(c1ccccc1)c1cccc(Cl)c1 (configuration not stated),-9.2,-0.1,-6.6,6.1*,-0.2,-1.4
Cc1csc(NC(=O)C2CCC(C)(C(=O)O)C2(C)C)n1 (configuration not stated),1.9,-0.1,-2.0,7.3*,-0.7,-10.5
N#C/C(=N\Nc1ccc(C(=O)O)cc1)c1ccccn1,17.5,0.1,-53.0,-3.1,/,/
COc1ccc(-c2nc(CSCC(=O)NCC(OC)OC)c(C)o2)cc1,18.3,0.0,6.1,0.6,/,/
CCC(=O)NNc1nc2ccc(OC)cc2s1,-9.3,0.6,3.5,6.3*,0.9,6.4
CC(NCc1c(C(=O)N2CCOCC2)nc2ccccn12)c1ccccc1Cl (configuration not stated),9.4,-0.1,-0.1,0.1,/,/
Cc1sc(NC(=O)c2cc3ccccc3oc2=O)nc1-c1ccc(Br)cc1,-1.9,0.0,-5.7,7.4*,1.9,-2.3
Cc1nc(-c2ccccc2)nc2[nH]c(-c3ccccc3)cc(=O)c12,7.6,0.0,12.4,-0.9,/,/
O=C(C1CCN(Cc2ccc3c(c2)OCO3)CC1)N1CCOCC1,25.6,0.0,-3.7,5.2*,-0.3,10.4
Cc1cc(C)n(CCCNCC(O)COc2ccc(-c3ccccc3)cc2)n1 (configuration not stated),34.8,0.0,5.5,1.5,/,/
Cc1cc2nc(-c3cc(NC(=O)c4cccnc4)ccc3Cl)oc2cc1C,-3.3,-0.2,-9.4,5.3*,0.1,13.2
SMILES,MITF inh,FBW7 activator,TEAD-YAP inh,GPR151 ag,GPR151 conf act,GPR119 counter
O=C1c2cccc3cccc(c23)N1Cc1c(O)ccc2ccccc12,4.1,0.4,5.8,5.5*,0.2,-6.4
Cc1ccc(NCc2nnc(SCC(=O)NC3CCCCC3)n2C)cc1,-7.3,0.0,-3.4,0.1,/,/
CC(C)Oc1ccc(/C=C2/SC(N3CCOCC3)=NC2=O)cc1,17.5,0.1,-16.6,7.0*,1.4,10.6
Cc1c(O)ccc(C(=O)Cc2ccccc2Cl)c1O,-5.5,0.1,-5.8,-0.5,/,/
CCN(CC)C(=O)N1CCC(NC(=O)c2ccccc2C)CC1,7.6,0.2,-7.8,1.5,/,/
O=C1N=C(N2CCCC2)S/C1=C\c1cn[nH]c1-c1ccccc1,-0.3,0.0,4.5,7.6*,0.2,4.9
COc1ccccc1C(CC(=O)Nc1nccs1)c1ccc2c(c1)OCO2 (configuration not stated),-0.3,0.1,-4.9,6.6*,-0.3,13.1
CC(=O)NC1C(Oc2cc(C)ccc2C)OC(CO)C(O)C1O (configuration not stated),-16.9,0.1,3.4,5.8*,0.0,-0.3
COC(=O)C1=C(C)NC(=O)C1(NC(=O)c1ccc(OC)c(OC)c1)C(F)(F)F (configuration not stated),-8.7,-0.1,0.4,12.5*,-0.4,-5.3
CCOC(=O)c1c(NC(NC(=O)c2ccccc2)(C(=O)OC)C(F)(F)F)sc(CC)c1-c1ccccc1 (configuration not stated),6.3,-0.1,-3.5,-1.5,/,/
CS(=O)(=O)Nc1ccc(C(=O)Nc2ccc3ccccc3c2)cc1,0.7,0.1,-35.4,-2.7,/,/
CC(=O)N1CCC(N(C(=O)Nc2c(F)cccc2F)C(C)C)CC1,4.6,-0.1,-4.2,9.1*,-0.8,0.5
CCOC(=O)c1ccc(NC(=O)C(C)N(c2ccc(C)c(C)c2)S(C)(=O)=O)cc1 (configuration not stated),-3.3,0.0,-8.3,5.1*,0.3,13.2
O=C(O)CCN1C(=O)/C(=C\c2cccc(O)c2)SC1=S,17.9,-0.2,8.3,-0.9,/,/
CCOc1ccc(C)cc1S(=O)(=O)NCC(c1cccn1C)N1CCCC1 (configuration not stated),8.8,-0.1,1.0,5.2*,0.2,-1.5
COc1ccc(Br)cc1C1=N/C(=C\c2cccc(OC)c2OC)C(=O)O1,18.6,0.0,-7.8,6.8*,0.5,8.8
O=C(CSc1cn(CCNC(=O)c2ccc(F)cc2)c2ccccc12)NCC1CCCO1 (configuration not stated),5.9,-0.1,10.2,-0.6,/,/
O=C(CSc1nc2cc(C(=O)NCC3CCCO3)ccc2c(=O)n1CC1CCCO1)NC1CCCCC1 (configuration not stated),1.8,0.5,0.0,0.8,/,/
CCOC(=O)c1ccc(NS(=O)(=O)c2ccc(OCC(=O)OC)c(C)c2)cc1,2.8,0.0,3.0,2.7,/,/
CC1(C)CC(n2c(SCc3ccccc3)nc3c(c2=O)C2(CCCCC2)Cc2ccccc2-3)CCO1 (configuration not stated),-10.6,0.1,10.1,1.6,/,/
Cc1ccc(-c2nc3cc(NC(=O)c4cc(Br)ccc4Cl)ccc3o2)cc1Br,0.4,-0.4,7.5,6.1*,0.0,9.0
CCOC(=O)c1ccccc1NC(=O)C(C)N(c1ccc(C)cc1)S(C)(=O)=O (configuration not stated),7.1,-0.2,1.8,5.9*,-0.1,1.3
CC(C)(C)c1ccc(C(=O)NC(=S)Nc2cccc(-c3nc4ncccc4o3)c2)cc1,-7.6,-0.1,-5.9,-0.8,/,/
